PubChem BioAssay AID651681 (Broad Institute, 2012)
Calls of active or inactive are those of the source.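 How the source made its calls: active means compound with fitted CDK2 half-maximal potency at or below twice its top tested dose; inconclusive means flat curve near 30 to 70% inhibition, or poor fit; inactive means the rest.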

target: Cyclin-dependent kinase 2 (Homo sapiens) + Cyclin-A2 (Homo sapiens) (UniProt P20248+P24941); assay: CDK2/cyclin A inhibitors, off-target check, dose response, selectivity assay for Dyrk1A inhibitor project, biochemical, dry powder, set 3 (AID 651681); conditions: CDK2/cyclin A ADP-Glo luminescence, histone H1 peptide; series mostly up to 10 µM
Sequence (P20248 whole entry, looked up, one chain of several): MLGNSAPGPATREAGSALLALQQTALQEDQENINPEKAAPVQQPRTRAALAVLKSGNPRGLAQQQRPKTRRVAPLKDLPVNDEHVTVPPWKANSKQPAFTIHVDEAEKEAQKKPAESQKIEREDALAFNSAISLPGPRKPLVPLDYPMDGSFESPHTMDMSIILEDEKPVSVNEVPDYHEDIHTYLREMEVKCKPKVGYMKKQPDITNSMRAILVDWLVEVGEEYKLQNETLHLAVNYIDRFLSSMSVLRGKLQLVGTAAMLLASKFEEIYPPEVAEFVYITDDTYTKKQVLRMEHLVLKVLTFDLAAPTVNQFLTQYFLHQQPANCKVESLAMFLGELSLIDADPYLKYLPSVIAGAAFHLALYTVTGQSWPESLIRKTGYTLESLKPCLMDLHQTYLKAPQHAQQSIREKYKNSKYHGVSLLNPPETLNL

outcome, inactive:
COc1ccc(C2=Nn3c(nnc3-c3cccnc3)SC2)cc1OC
COc1ccc(OC)c(C2=Nn3c(nnc3-c3ccncc3)SC2)c1
O=C(NCc1ccccc1)c1sc2ccccc2c1Cl
CN(CC(=O)Nc1nccs1)S(=O)(=O)c1ccc(Cl)cc1
COc1ccc2nc(NC(=O)C3CCN(S(=O)(=O)c4cccc5nsnc45)CC3)sc2c1
COc1ccc2c(Cl)c(C(=O)NCc3cccnc3)sc2c1
COc1ccc2nc(NC(=O)CN(C)S(=O)(=O)c3ccc(F)cc3)sc2c1
COc1ccc(OC)c(C2=Nn3c(nnc3-c3ccccn3)SC2)c1
COc1ccc2c(Cl)c(C(N)=O)sc2c1
CN(CC(=O)Nc1nc2ccccc2s1)S(=O)(=O)c1ccc(Cl)cc1
COc1ccc2nc(NC(=O)C3CCN(S(=O)(=O)c4cccc5nonc45)CC3)sc2c1
COc1ccc2nc(NC(=O)C3CCN(S(=O)(=O)c4ccc(C)cc4)CC3)sc2c1
COc1ccc(-c2csc(NC(=O)CSCC(=O)N3CCCC3)n2)cc1
COc1ccc(C2=Nn3c(nnc3-c3ccncc3)SC2)cc1
COc1cccc(C2=Nn3c(nnc3-c3ccccc3)SC2)c1
CN(CC(=O)Nc1nc2ccc(F)cc2s1)S(=O)(=O)c1ccc(Cl)cc1
COc1ccc(CNC(=O)c2sc3ccccc3c2Cl)cc1
COc1ccc2nc(NC(=O)C3CCCN(S(=O)(=O)c4cccc5nonc45)C3)sc2c1 (configuration not stated)
COc1ccc2nc(NC(=O)C3CCCN(S(=O)(=O)c4cccc5cccnc45)C3)sc2c1 (configuration not stated)
CCOc1ccc2nc(NC(=O)COc3ccc(Cl)c(OC)c3)sc2c1
Cc1ccc(S(=O)(=O)N(C)CC(=O)Nc2nc3ccc(Cl)cc3s2)cc1C
COc1ccc2c(Cl)c(C(=O)NC(C)C)sc2c1
